According to PubChem BioAssay AID2284116 (EPA ToxCast):
Active and inactive are the calls of the source. How the source made its calls: active means hit-call score of the fitted dose curve at least 0.9, where 1 is the maximum; inactive means score below 0.9.

Target: human Matrix Metallopeptidase 9 (MMP9), MMP9 (gene 4318) (UniProt P14780)
Test: ERF_FR_ENZ_hMMP9: Eurofins (ERF) Enzymatic LeadHunter Assay for human Matrix Metallopeptidase 9 (MMP9)
Procedure: ERF_FR_ENZ_hMMP9 is a biochemical, single-readout assay that uses extracted gene-proteins in a cell-free assay. Measurements were taken 1.5 hour after chemical dosing in a 96-well plate. See MMP9 Human Matrix Metallopeptidase Enzymatic Assay, Cerep.ERF_FR_ENZ_hMMP9 is an assay component calculated from the ERF_FR_ENZ_hMMP9 assay. It is designed to measure enzyme activity using a type of enzyme reporter as detected by fluorescence intensity with fluorimetry technology.Data from the assay component ERF_FR_ENZ_hMMP9 was analyzed at the assay endpoint, ERF_FR_ENZ_hMMP9, in the positive analysis fitting direction relative to DMSO as the negative control and baseline of activity. Using a type of enzyme reporter, loss-of-signal activity can be used to understand changes in enzymatic activity as they relate to gene MMP9. To generalize the intended target to other relatable targets, this assay endpoint is annotated to the protease intended target family, where the subfamily is matrix metallopeptidase.
[…] are incubated for 60 minutes at room tempreature with Mca-PLGL-Dap(Dnp)-AR-NH2 (7.5 uM) as sunstrate and […] as control inhibitor. Test Sample Requirements: Minimum for 1) Screen: 60 ul of 10 mM stock -OR- 1 mg (pre-weighed) for 10 uM final testing. 2) Dose Response: 90 ul of 10 mM stock -OR- 1 mg (pre-weighed) for a top concentration at 10 uM.

Sequence of human Matrix Metallopeptidase 9 (MMP9), MMP9 (gene 4318) (P14780 whole entry, looked up): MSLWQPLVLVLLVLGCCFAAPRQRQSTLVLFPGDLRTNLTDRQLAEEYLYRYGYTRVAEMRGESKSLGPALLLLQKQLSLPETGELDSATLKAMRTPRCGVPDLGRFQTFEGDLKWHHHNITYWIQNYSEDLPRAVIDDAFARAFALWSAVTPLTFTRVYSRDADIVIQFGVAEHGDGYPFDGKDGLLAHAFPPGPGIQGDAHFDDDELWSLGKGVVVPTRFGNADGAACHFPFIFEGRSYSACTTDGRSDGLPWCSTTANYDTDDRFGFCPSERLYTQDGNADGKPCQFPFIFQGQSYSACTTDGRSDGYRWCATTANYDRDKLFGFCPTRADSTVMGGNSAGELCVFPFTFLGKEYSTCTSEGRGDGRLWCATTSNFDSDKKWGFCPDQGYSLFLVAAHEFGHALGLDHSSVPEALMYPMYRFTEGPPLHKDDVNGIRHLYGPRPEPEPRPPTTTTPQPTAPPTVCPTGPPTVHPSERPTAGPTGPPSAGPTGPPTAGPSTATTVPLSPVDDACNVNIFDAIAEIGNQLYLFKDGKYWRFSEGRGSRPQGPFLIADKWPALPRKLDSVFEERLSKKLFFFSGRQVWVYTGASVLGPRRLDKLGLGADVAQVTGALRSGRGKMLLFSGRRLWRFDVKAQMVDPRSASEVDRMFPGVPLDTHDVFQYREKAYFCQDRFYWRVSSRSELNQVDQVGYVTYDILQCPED

Q: With `O=C(/C=C/c1ccc(O)cc1)CC(=O)/C=C/c1ccc(O)cc1` as the molecule, how does the outcome read?
A: inactive
